From PubChem BioAssay (NCI)
The panel holds about 83,000 compounds, 20% with a hit somewhere; the sample as a whole holds those more often.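 The endpoint reported here, percent growth, reads 100 for growth as untreated, 0 for no net growth and -100 for all cells dead.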 A number with no mark means an inactive call. The source made the active and inactive calls. The calls were made as follows: active = growth percent below 10; inactive = the rest.

Tested on: A549/ATCC NSCLC
Assay: NCI-60 one-dose screen, 48 h (100 = growth as untreated, 0 = no growth, -100 = all killed)
Conditions: 10 µM unless noted

SMILES	growth
CN1CCN(CCOc2ccc(-c3cnc4c(-c5ccc(F)cc5)cnn4c3)cc2)CC1	27.3%
O=C(Cc1ccc(/C=C/C(=O)c2ncc[nH]2)cc1)Nc1cc(C(F)(F)F)cc(C(F)(F)F)c1	81.1%
CCN(CC)c1ccc(/C=N/NC(=O)Cc2ccc(Nc3ccnc(C(F)(F)F)c3)cc2)c(O)c1	23.4%

Tested on: 786-0 renal
Assay: as above
Conditions: 10 µM unless noted

SMILES	growth
Cc1cccc(-c2nc(Nc3ccc4ncsc4c3)c3ccccc3n2)n1	87.7%
COc1ccc(-c2cc(-c3ccccc3)nc(N3CCN(CCNc4ccnc5cc(Cl)ccc45)CC3)n2)cc1	-94.6% (active)
N#Cc1cccc(C2C3=C(COC3=O)N(CCO)c3cc4c(cc32)OCO4)c1 (stereo not drawn)	24.9%
CCN1C(=O)N(CC)C2C1NC(=S)N2/N=C/c1ccc(OC)cc1 (stereo not drawn)	62.1%
Nc1[nH]c(=S)nc2oc(-c3ccccc3)c(-c3ccccc3)c12	103%
N=C(N)c1ccc(-c2ccc(-c3cc(Cl)cc(Cl)c3)s2)nc1	79.6%
c1ccc2c(c1)CCCc1nnc3nc4ccccc4n3c1-2	34.2%
Nc1[nH]n2cc(-c3ccc(F)cc3)nc2c1N=Nc1ccc(S(N)(=O)=O)cc1	68.1%
CNC(C)[C@H]1CCC2C3CC=C4C(=O)[C@@H](NC(=O)C=C(C)C)CC[C@]4(C)C3CC[C@@]21C (stereo partly drawn)	3.96% (active)
COc1ccc2c(c1)/C(=N/c1n[nH]c(=S)s1)C(=O)N2	105%
Cc1ccc(-c2nc(SCc3nc4cc(Cl)c(Cl)cc4[nH]3)[nH]c(=O)c2C#N)cc1	94.5%
COc1ccc2c(c1)c(/C(O)=C1\COC(=O)C1=O)cn2Cc1ccc(F)cc1	96.1%
O=C1/C(=C2\SC(=S)N(C3CC3)C2=O)SC(=S)N1C1CC1	98.6%
C#CC#CC#CC#CC#CC#CC#CC#CCC1OC[C@H](COC(=O)O[C@@H](C(=O)O[C@H]2C[C@@]3(O)[C@@H](OC(=O)c4ccccc4)[C@@H]4[C@]5(OC(C)=O)CO[C@@H]5C[C@H](O)[C@@]4(C)C(=O)[C@H](OC(C)=O)C(=C2C)C3(C)C)[C@@H](NC(=O)c2ccccc2)c2ccccc2)O1 (stereo partly drawn)	48.8%
Cc1nnc(-c2ccc3c(c2)nc(/C=C/c2ccccc2)n3C2CCCCC2)o1	92.2%
Nc1nc(N)c2c(n1)NC(c1ccc(Cl)cc1)C1CCc3ccccc3C1=N2 (stereo not drawn)	64.4%
Fc1ccc(Cn2cc(CSc3nc4ccccc4o3)nn2)cc1	91.1%
CC(C)(C)c1cc(Cl)c(O)c(CNCCO)c1	102%
Nc1nc2c(c3ncccc13)C(c1cccc(Cl)c1)Cc1ncccc1-2 (stereo not drawn)	22.6%
COc1ccc(C(=O)N2c3ccccc3Sc3ccccc32)c(C(F)(F)F)c1	38.8%

SMILES	growth
Cc1ccc(C(=O)c2ccc(CC(=O)NN3C(=O)c4ccccc4C3=O)n2C)cc1	103%
C=C1C(=O)O[C@H]2[C@H]1CC/C(Cn1cc(CCC)nn1)=C\CC[C@@]1(C)O[C@@H]21	3.66% (active)
O=C(/C=C/c1ccccc1)c1ccc(Nc2nc(Nc3ccc(F)cc3)nc(Nc3ccc(Cl)cc3)n2)cc1	86.8%
N#Cc1cccc(C2C3=C(COC3=O)N(CCO)c3cc4c(cc32)CCC4)c1 (stereo not drawn)	24%
CCN1C(=O)N(CC)C2Nn3c(s/c(=C\c4ccccc4Br)c3=O)=NC21 (stereo not drawn)	25.3%
Cc1ccc(C=C2C(=O)NC(=O)NC2=O)cc1	107%
Cc1cccc(N2CCC(=O)NC2=S)c1	103%
N#C/C(=C\c1ccc(-c2cccc(C(F)(F)F)c2)o1)c1ccccc1	99.9%
N#C/C(=C\c1ccc([N+](=O)[O-])cc1)n1nnc2cc(F)c(F)cc21	-58.4% (active)
CC/C=C\CCC/C=C1/C(=O)C=C[C@@H]1C/C=C\CCCC(=O)OC	69.3%
CN(C)c1ccc(/C=C(\C#N)c2cc3ccccc3[nH]2)cc1	32.9%
O=C(Nc1ccc(Br)cc1)C1=NCCCCN1	96.2%
CNC(=O)c1cc(Oc2cccc3nc(NC(=O)Nc4cc(C(F)(F)F)ccc4Cl)ccc23)ccn1	68.8%
COc1cccc(CCNc2ncnc3c2ncn3Cc2nnc3c4ccccc4c(Cl)nn23)c1	57.7%
CCOC(=O)c1c(C)nc2c(c1N)/C(=C/c1ccc(OC)cc1)C(=O)N2Cc1ccccc1	64.4%
O=S(=O)(NCCNc1nccc(-c2c(-c3ccc(F)c(O)c3)nc3sccn23)n1)c1ccc(F)cc1	38.1%
S=C(c1ccc2c(c1)OCO2)N1CCN(c2cccc(Cl)c2)CC1	37.8%
CN1CCN(CCOc2ccc(-c3cnc4c(-c5ccc(F)cc5)cnn4c3)cc2)CC1	60.3%
O=C(Cc1ccc(/C=C/C(=O)c2ncc[nH]2)cc1)Nc1cc(C(F)(F)F)cc(C(F)(F)F)c1	52.2%
CCN(CC)c1ccc(/C=N/NC(=O)Cc2ccc(Nc3ccnc(C(F)(F)F)c3)cc2)c(O)c1	1.44% (active)
